Drawing on PubChem BioAssay AID463173 (ICCB-Longwood Screening Facility, Harvard Medical School, 2010), this text covers survival for 87 compounds.

The whole screen tested about 52,000 compounds, of which about 4,300 (8.3%) were called active. Many of the other results were omitted from the sample, so actives are more common in it than they were. Unmarked numbers belong to inactive results. Rule as the data show it: active = survival mostly below about 52% (no sharp cut-off); inactive = mostly above about 56%.

The assay deals with DeltatarO mutant. Put plainly: growth inhibition of S. aureus wild type versus tarO mutant, primary screen, teichoic acid synthesis inhibitors, RN4220, OD600 (AID 463173). The settings on record: OD600, 18 h, hits give low values, screened at 18.75 µg/mL (by protocol).
In the case of `CCN(CC)c1ccc(NC(=O)C2CCN(S(=O)(=O)c3ccc4c(c3)oc(=O)n4C)CC2)c(C)c1`, the survival was 90%.
With `COc1ccc(-c2onc(C)c2C)cc1S(=O)(=O)NC1CCCCC1` the figure was 72%; with `CCN(c1ccccc1)c1ncnc2c1cnn2-c1ccc(C)cc1C`, 55%; with `CC(=O)N(Cc1cccnc1)c1nc2c(F)cc(F)cc2s1`, 89%.
With `Cn1c(=O)c2cc(C(=O)NCCCN3CCN(c4cccc(Cl)c4)CC3)sc2c2ccccc21` the figure was 48%; with `Cc1ccc(-c2nc(CS(=O)CC(=O)NCc3ccccc3Cl)c(C)o2)cc1` (configuration not stated), 54% (active); with `Cc1ccc(Cn2cc(CCC(=O)NCc3ccccc3F)c3ccccc32)cc1`, 77%.
Take `CCC(C)Cn1c(COc2ccc(OC)cc2)nc2ccccc21` (configuration not stated): the survival was -1% (active).
In the case of `CCC(Sc1nc2cc(OC)c(OC)cc2c(=O)n1Cc1ccc(Cl)cc1)C(=O)NCCOC` (configuration not stated), the survival was 91%.
With `Cc1ccc(CN(Cc2ccco2)C(=O)c2ccccc2Cl)o1` the figure was 74%; with `CC(=O)N1CCCc2cc(S(=O)(=O)N3CCC(C(=O)NC4CCCCC4)CC3)ccc21`, 94%; with `CC(C)c1ccc(NC(=O)c2cc(S(=O)(=O)NC3CCCCC3)ccc2F)cc1`, 102%.
`O=C(Nc1ccc(F)cc1F)c1c2c(nc3ccccc13)C(=O)N(C1CCCCC1)C2`: the survival is 81%.
For `CCN1Cc2cccc(C(=O)Nc3ccc(F)cc3)c2C1=O`, the survival is 129%.
The value for `COc1cc(NC(=O)CSc2nc3nc(C)c(Cc4ccccc4Cl)c(C)n3n2)cc(OC)c1` was 73%.
With `CCn1c(=O)n(-c2ccc(F)cc2)c(=O)c2sc3ccccc3c21` the figure was 88%.
With `Cc1ccc(-c2nc(C)c(CCNC(=O)c3ccccc3Br)s2)cc1` the figure was 72%; with `CCOc1ccc(CNC(=O)c2ccc3c(c2)nc2n3CCC(C)C2)cc1OC` (configuration not stated), 73%; with `COc1ccc(-c2cc(C(=O)Oc3cccc(C)c3C)c3ccccc3n2)cc1`, 31% (active).
On to `CC(=O)c1ccc(S(=O)(=O)Nc2ccc(-c3cn4c(C)csc4n3)cc2)cc1`, for which the survival was -5% (active).
For the compound `CC1=C(c2ccc(C)c(C)c2)S(=O)(=O)N=C1N1CCC(C(=O)Nc2cccc(F)c2)CC1`, the survival was 79%.
The value for `CC(C)(Oc1ccc(Cl)cc1)C(=O)Nc1ccc(-c2nc3ncccc3o2)cc1` was 52%; that for `Cc1ccccc1Nc1sc(C(=O)c2ccccc2)c(N)c1C(=O)NCc1ccc(Cl)cc1` was 100%.
With `O=C(O)COc1ccccc1C1Nc2ccccc2-c2nnc(SCc3ccc(Cl)cc3)nc2O1` (configuration not stated) the figure was 66%; with `Cc1ccc(S(=O)(=O)c2nc(-c3cccs3)oc2SC(C)c2ccccc2)cc1` (configuration not stated), 55%.
The value for `COc1ccc(C)cc1Nc1c2c(nc3nc(-c4cccs4)nn13)CCCC2` was 91%; that for `O=C(NC1CC(=O)N(c2cccc(F)c2)C1)c1ccc(S(=O)(=O)N2CCCC2)cc1` (configuration not stated) was 68%; that for `Cc1cccc(CS(=O)(=O)Cc2ccc(C(=O)NCc3ccc(Cl)cc3)o2)c1` was 130%.
In the case of `CC(=O)c1ccc(NC(=O)C2=CC(c3ccc4c(c3)OCO4)=NS(=O)(=O)N2C)cc1`, the survival was 103%.
For the compound `Cc1cc(Br)ccc1NC(=O)CCS(=O)(=O)c1cccc2nonc12`, the survival is 83%.
With `Cn1c(C(=O)N2CCc3ccccc32)cc2sccc21` the figure was 91%; with `COc1ccc(OC)c(NC(=O)CSC2=Nc3ccccc3C3=NC(CCC(=O)NCc4ccccc4)C(=O)N23)c1` (configuration not stated), 0% (active).
With `COc1ccccc1CNC(=O)c1ccc2c(c1)CCN2S(=O)(=O)c1ccccc1` the figure was 43% (active).
The value for `CCCCN(Cc1ccccc1)C(=O)c1oc(=O)c2ccccc2c1-c1ccc(C)cc1` was 8% (active).
With `COc1ccc(CCNC(=O)c2cnn(-c3cccc(C)c3)c2C2CCN(C(=O)OC(C)(C)C)CC2)cc1OC`, the survival is 67%.
With `O=C(NCc1ccc(F)cc1)c1cc2c(s1)-c1ccccc1SC2`, the survival was 45% (active).
Turning to `CC(C)c1ccc(NC(=O)CCS(=O)(=O)c2ccc(Br)s2)cc1`, the survival is 114%.
For `CCc1c(C)sc2c1CCN(C(=O)Nc1ccccc1C(=O)OC)C2c1ccc(OC)cc1` (configuration not stated), the survival is 92%.
For the compound `COc1ccccc1NC(=O)c1ccc(C)o1`, the survival is 61%.
With `CS(=O)(=O)c1ncc(Cl)c(C(=O)Nc2c(C(=O)c3ccc(Cl)cc3)oc3ccccc23)n1` the figure was 109%; with `CCC1Oc2ccc(C)cc2N(CC(=O)N(Cc2ccc3c(c2)OCO3)CC2CCCO2)C1=O` (configuration not stated), 96%.
For `CC(C)(C)OC(=O)N1CCC(c2c(C(=O)N3CCN(c4ccccc4)CC3)cnn2-c2ccccc2)CC1`, the survival is 81%.
In the case of `Fc1ccc(-c2nc(Nc3cccc(C(F)(F)F)c3)nc3c2COc2ccccc2-3)cc1`, the survival is 54%.
On to `CCCSc1oc(-c2cccs2)nc1S(=O)(=O)c1ccc(Cl)cc1`, for which the survival is 65%.
The value for `C=CCC1N(c2ccccc2)C(=O)C2C(C(=O)O)C3C=CC21O3` (configuration not stated) was 103%.
The value for `Cc1ccc(-c2onc(C)c2C)cc1S(=O)(=O)N1c2ccccc2CC1C` (configuration not stated) was 79%; that for `O=C(CSc1nc(=O)n(Cc2ccco2)c2c1CCC2)NCc1ccc(Cl)cc1` was 69%; that for `Cc1ccc2c(c1)N(C(=O)c1ccc(F)cc1)C(C)(C)CC2(C)c1ccccc1` (configuration not stated) was 24% (active).
With `CC(=O)c1ccc(NS(=O)(=O)c2ccc(-c3cc(C)no3)s2)cc1` the figure was 122%.
In the case of `CCOc1ccccc1Nc1sc(C(=O)c2ccccc2)c(N)c1C(=O)Nc1ccccc1`, the survival is 102%.
With `COc1ccc(NC(=O)C2=CC(c3ccc4c(c3)OCO4)=NS(=O)(=O)N2C)cc1` the figure was 88%; with `O=C(NCc1ccco1)C1CCC(N2C(=O)c3ccccc3C2=O)CC1` (configuration not stated), 63%.
With `CCOC(=O)c1cccc(NC(=O)CCn2c(=O)oc3ccccc32)c1` the figure was 39% (active); with `COC(=O)CN1C(C(=O)c2ccccc2)=C(OC(=O)c2ccc(F)cc2)c2ccccc2S1(=O)=O`, 56%; with `Cc1ccc(C)c(NC(=O)CN2C(=O)COc3ccc(Cl)cc32)c1`, 69%.
With `CCCCCC(=O)N1c2ccccc2C(C)(c2ccccc2)CC1(C)C` (configuration not stated) the figure was -2% (active); with `Cn1c(=O)c2c(-c3ccc(Br)cc3)n(Cc3ccc(F)cc3)cc2n(C)c1=O`, 49% (active).
On to `COc1cccc(CNC(=O)c2nnc(Cc3ccc(Cl)cc3)o2)c1`, for which the survival is 91%.
The value for `Cc1cccc(NC(=O)Cn2c(=O)n(CCc3ccccc3)c(=O)c3sc4ccccc4c32)c1` was 105%; that for `CC(=O)c1cccc(NC(=O)c2cc3nc(-c4ccc(Br)cc4)cc(C(F)(F)F)n3n2)c1` was 49%; that for `O=C(CSc1nc2c(c(=O)[nH]1)CCC2)Nc1ccccc1F` was 73%.
On to `COc1ccc(C2Sc3ccccc3NC3=C2C(=O)c2ccccc23)c(OC)c1OC` (configuration not stated), for which the survival is 77%.
With `O=C(Nc1ccc(C(=O)OCc2cc(=O)n3c4c(sc3n2)CCCC4)cc1)c1ccc(F)cc1`, the survival is 101%.
With `COc1ccc(CCn2c(=O)c3cccnc3n(CC(=O)Nc3ccc(C)cc3C)c2=O)cc1OC` the figure was 78%.
With `Cc1cc(C)cc(OCC(=O)Nc2nc3c(s2)CC(C(C)(C)C)CC3)c1` (configuration not stated) the figure was 107%.
Take `COc1ccc(-c2noc(-c3ccc(N4CCN(C)CC4)c([N+](=O)[O-])c3)n2)cc1`: the survival is 42% (active).
The value for `COc1ccc(-n2ccn(CC(=O)Nc3ccccc3C(F)(F)F)c(=O)c2=O)cc1OC` was 80%.
With `Cn1nc(C(=O)Nc2ccc(F)c(Cl)c2)c2c1-c1ccccc1S(=O)(=O)C2` the figure was 90%; with `CC1CCN(c2nn3c(=O)c(C(=O)NCCc4ccccc4)cnc3s2)CC1`, 95%.
With `O=C(CSc1ccc(-c2cccs2)nn1)Nc1ccccc1` the figure was 76%; with `O=C(N/N=C/c1ccc(F)cc1)c1ccc(NC(=O)C2CC2)cc1`, 105%; with `CCOC(=O)c1cnc2ccc(C)cc2c1NCCc1ccc(OC)c(OC)c1`, 136%.
In the case of `COc1ccc(S(=O)(=O)c2c(SC)nn(Cc3ccccc3C)c2NC(C)=O)cc1`, the survival was 55%.
The value for `Cc1ccccc1C(=O)Nc1c(C)nc2ccccn2c1=O` was 37% (active).
Consider `O=C(NCCc1ccc(Cl)cc1)C(=O)NCC(c1ccco1)S(=O)(=O)c1cccs1` (configuration not stated), for which the survival was 20% (active).
With `Cc1nc2cc(-c3cccc(F)c3)nn2c(C)c1CCC(=O)N1CCN(c2ccc(F)cc2)CC1` the figure was 56%; with `O=C(OCc1ccccc1Cl)c1ccc(-c2nnn(Cc3ccccc3)n2)cc1`, 52%.
Take `COCCN(Cc1ccco1)C(=O)c1cc2c(=O)[nH]c3ccc(C)cc3c2s1`: the survival was 53%.
With `COc1ccc(-c2nc(-c3ccccc3)c(-c3ccc(F)cc3)[nH]2)c(OC)c1C` the figure was 5% (active); with `COc1cccc(CNC(=O)c2nn(C)c3c2CSc2ccccc2-3)c1`, 75%.
As for `COc1ccc(NC(=O)c2ccco2)cc1NC(=O)c1c(OC)cccc1OC`, the survival is 51%.
Regarding `Cc1ccc2oc3c(c(=O)c2c1)C(c1ccc(OCC(N)=O)cc1)N(Cc1ccc2c(c1)OCO2)C3=O` (configuration not stated), the survival is 93%.
With `Cc1ccc(-n2nc(C(=O)N3CCC(C)CC3)c(=O)n(C)c2=O)cc1`, the survival was 86%.
Turning to `CCCN(c1ccc(C(C)C)cc1)S(=O)(=O)c1ccc2c(c1)n(C)c(=O)c(=O)n2C`, the survival is 84%.
For `COc1cc(OC)cc(C(=O)Nc2ccc(-c3nc4cc(C(C)C)ccc4o3)cc2)c1`, the survival was 45% (active).
On to `CCCn1c(C(=O)OC)cc2c1ccn2C`, for which the survival was 78%.
The value for `CCc1cccc(NC(=O)Cn2c(C(=O)OC)cc3occc32)c1` was 92%.
